Screening results (PubChem BioAssay)
The entries come from a sample that favours hits as a whole.
ALOX12 inhib: blocks human 12-lipoxygenase activity; AID 1452; P18054; 0.12% of 150,000 active; Potency, µM (highest dose often 57.1 µM), actives largely listed as inhibitors; purified 12-hLO, xylenol orange hydroperoxide absorbance; note: nearly all actives have a fitted effect of over 55% in size
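Purified human 12hLO (150 nM final) was preincubated with compounds for 15 min at room temperature in 25 mM Hepes pH 7.0, 0.01% Triton X-100, then reacted with 40 uM arachidonic acid for 30 min. Hydroperoxide was detected with ferrous iron/xylenol orange.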
PNC inhibitor: blocks assembly of the perinucleolar compartment; activity change (PNC), negative = inhibition, % at 10 µM; 3.1% of 140,000 active; PC3M PTB-GFP, PNC prevalence imaging, 16 h; hits give low values;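 active = readout at or below -70, meaning at least 70% loss of cells showing the perinucleolar compartment, a nuclear body marking cancer cells; inconclusive = readout between -30 and a set limit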
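Compounds are pinned in duplicate onto adhered PC3M cells stably expressing GFP-tagged PTB and incubated 16 h at 37 C. Cells are then fixed, nuclei stained with Hoechst, and PNC-positive cells counted.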
IMPase Li cell: cell-permeable IMPase inhibitors with lithium potentiation. 0.35% of 210,000 active. Potency, µM (top dose mostly 59.4 µM), hits mostly inhibitors. CHO-M1 cells, IP1 TR-FRET (IP-One), carbachol + lithium;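 note: IP1 builds up when IMPase is blocked and the TR-FRET signal falls; nearly all actives have a fitted effect of over 50% in size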
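CHO cells stably expressing M1 receptor (2000/well, cultured 16–30 h) treated 30 min at 37C with compound plus low lithium. Cytosolic IP1 by TR-FRET (665/620 ratio and 620 channel) after 10 min lysis; AC50 by Hill fit.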
IMPase inh: membrane-permeable compound that blocks inositol monophosphatase | 120,000 tested, under 10 active | AID 901 | inhibition (IP1 accumulation), % at 46.1 µM | CHO-M1 cells, IP1 accumulation, HTRF TR-FRET ratio | P97697; active = well fitted curve in the direction sought with a large enough effect in the signal ratio, not every such curve was filed as active; inconclusive = small, poorly fitted or top-dose-only effect, or a change in a side signal; inactive = no such curve, though single readings can be large or run the other way; the % refers to the signal ratio;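 note: cells stimulated with carbachol in lithium chloride buffer; higher means more IMPase inhibition seen as more IP1 and lower FRET ratio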
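The IP-One HTRF competitive assay in carbachol-stimulated CHO-M1 cells quantifies cellular IP1. Compounds spanned up to 46 uM final, and activity is expressed as AC50 from concentration-response fits of the ratio and donor data.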
Each line names hits and unclear results; the compound was inactive in the other large screens. Unless noted, calls come from the whole dose curve; as a rule, active = well fitted curve in the direction sought with a large enough effect; inconclusive = small, poorly fitted or top-dose-only effect, or another doubt; inactive = no such curve, though single readings can be large; an effect the other way counts as inactive or inconclusive.

CC1CCC(C(=O)NC(C(=O)N2CCN(c3ccccn3)CC2)C(C)C)CC1 (stereo unspecified)	PNC inhibitor -114
Cc1ccc(NNC(=O)C(=O)N2CCCCC2)cc1	PNC inhibitor -90
Cc1sc2nc(C3CC3)nc(SCC(=O)N3c4ccccc4CC3C)c2c1C (stereo unspecified)	PNC inhibitor -108.0, IMPase inh inconclusive
CCCCOC(=O)Cn1c(=O)c2c(nc3n2CCCCN3c2ccc(C)cc2)n(C)c1=O	PNC inhibitor -127
Cc1ccc(C2=NN(CCC(=O)NCCC(C)C)C(=O)CC2)cc1	none (no result: IMPase inh)
Cc1cc(=O)oc2c(CN3CCN(C)CC3)c(O)c(Cl)cc12	PNC inhibitor inconclusive, IMPase Li cell 13µM, IMPase inh inconclusive
Cc1cc(C(F)F)n2nc(C(=O)Nc3c(C)cccc3C)nc2n1	none (no result: ALOX12 inhib, PNC inhibitor, IMPase Li cell)
Cc1sc2nc(C3CC3)nc(SCC(=O)NCc3ccco3)c2c1C	none
Cc1c2c(n3c(nc4ccccc43)c1C#N)N(CCN(C)C)CC2	none (no result: ALOX12 inhib, PNC inhibitor, IMPase inh)
Cc1cc(O)c(C2=Nc3ccccc3SC(c3ccc(Cl)cc3)C2)c(=O)o1 (stereo unspecified)	none (no result: IMPase inh)
CCOCCCn1c(=N)c(C(=O)NCc2ccco2)cc2c(=O)n3ccccc3nc21	none (no result: ALOX12 inhib, PNC inhibitor, IMPase Li cell)
O=C(c1sccc1-n1cccc1)N1CCCC1	PNC inhibitor -83
O=C(NCc1nc2ccccc2[nH]1)[C@H]1C[C@@H]1[C@H](NP(=O)(c1ccccc1)c1ccccc1)c1ccccc1	none (no result: PNC inhibitor, IMPase inh)
Cn1cc(Br)c(C(=O)NC(=S)N2CCN(c3ccccn3)CC2)n1	PNC inhibitor -86 (no result: IMPase inh)
Cc1nn(-c2cc(N3CCNCC3)ccc2[N+](=O)[O-])c(=O)c2ccccc12	PNC inhibitor -97.0
CC(C)NC(=O)CSc1nnc(-c2ccc(C(C)(C)C)cc2)n1C	PNC inhibitor -100
Cn1ncc(Br)c1C(=O)NC(=S)N1CCN(c2ccccn2)CC1	none (no result: IMPase inh)
CC(C)CNC(=S)NC(=O)c1ccccc1Cl	PNC inhibitor -134 (no result: IMPase inh)
Cc1nn(-c2ccccc2)c(C)c1NC(=O)COc1ccc2ccccc2c1	none (no result: IMPase Li cell)
O=C(ON=C1CCN(S(=O)(=O)c2ccccc2)CC1)c1cccc(Cl)c1	PNC inhibitor -100
Brc1ccc2c(c1)C(C1=NCCN1)c1ccccc1CS2 (stereo unspecified)	PNC inhibitor -109 (no result: IMPase inh)
CCCS(=O)(=O)N1CCCC(C(=O)NC2CCCC(C)C2C)C1 (stereo unspecified)	PNC inhibitor -82
COc1cc(/C=C2\SC(=O)N(CCNC(=O)c3cnc(C)cn3)C2=O)cc(OC)c1OC	none
CC(C)[C@H](NC(=O)c1ccccc1)C(=O)OCC(=O)NCCc1ccc(F)cc1	PNC inhibitor -134 (no result: IMPase inh)
N#Cc1c(SCC(N)=O)nsc1SCc1ccc(Cl)cc1	PNC inhibitor -83
CCc1nnc(NC(=O)CSc2ccc(-c3cccs3)nn2)s1	IMPase Li cell 4µM (no result: ALOX12 inhib, PNC inhibitor, IMPase inh)
Cc1onc(-c2ccccc2Cl)c1C(=O)NC(=S)NCC(=O)c1ccccc1	IMPase Li cell 10µM (no result: ALOX12 inhib, PNC inhibitor, IMPase inh)
COCCNC(=O)C(c1ccc(F)cc1)N(CCOC)C(=O)CCC(=O)Nc1nccs1 (stereo unspecified)	PNC inhibitor -107.7
O=C1N(c2ccccc2)C[C@@H]2C[C@@H](c3cc4ccccc4o3)N3CCC[C@@]123	none (no result: ALOX12 inhib, PNC inhibitor, IMPase inh)
COc1ccc(CCNc2oc(-c3ccco3)nc2C#N)cc1	PNC inhibitor -100
CCOC(=O)CSc1nsc(SCC(=O)OCC)c1C#N	PNC inhibitor -100
CC1CCC(C(=O)NC(C(=O)N2CCc3ccccc3C2)C(C)C)CC1 (stereo unspecified)	none
N#CC1=C2SCN(Cc3ccccc3)CN2C(=O)CC1c1cccs1 (stereo unspecified)	IMPase Li cell 11µM, IMPase inh inconclusive
COC(=O)C=P(c1ccccc1)(c1ccccc1)c1ccccc1	none (no result: ALOX12 inhib, PNC inhibitor, IMPase inh)
c1ccc2c(c1)OC(CCCN1CCCCC1)c1ccccc1S2 (stereo unspecified)	PNC inhibitor -100.0
CCOC(=O)c1c(NC(=O)CSc2nc3ccccc3o2)sc(C(C)=O)c1C	none (no result: IMPase inh)
Fc1cccc(NC(=S)NCc2ccccn2)c1	PNC inhibitor -91 (no result: IMPase inh)
Cc1ccccc1-c1nc(CN(C)C(C)c2ccon2)c(C)o1 (stereo unspecified)	none (no result: ALOX12 inhib, PNC inhibitor, IMPase inh)
CC(C)(CO[C@H]1C[C@H]2CC[C@@]1(C)C2(C)C)[N+](=O)[O-]	none (no result: PNC inhibitor, IMPase inh)
O=C(CCS(=O)(=O)c1ccccc1)Nc1ccc(-c2nc3ccccc3s2)c(O)c1	IMPase Li cell 11.2µM (no result: IMPase inh)
NNC(=O)[C@@H](O)[C@H](O)C(=O)NN	none (no result: PNC inhibitor, IMPase inh)
Cc1cc(C(=O)OCC(N)=O)c(C)n1-c1ccccc1	none (no result: ALOX12 inhib, PNC inhibitor, IMPase inh)
CC1CCCCN1CCCNC(=O)c1ccc(Cc2nc3ccccc3[nH]2)cc1 (stereo unspecified)	none (no result: PNC inhibitor, IMPase Li cell, IMPase inh)
